Results on 40 compounds are retold here after PubChem BioAssay (NCATS).

Inconclusive results are not listed. A number with no mark means an inactive call. The source made the active and inactive calls. Calls follow the shape of the dose curve; as a rule, active = well fitted cell-killing curve with a large enough effect; inconclusive = small, poorly fitted or top-dose-only effect, or effect the other way; inactive = no such curve, though single readings can be large or run the other way.
Potency is read from the fitted curve at half-maximal effect.

The experiment is described as follows: Quantitative High-Throughput drug screen in 47 multiple myeloma cell lines against the NCATS MIPE library collection: UTMC2_PLB cell viability assay (AID 1919868). Also: nearly all actives have a fitted effect of over 55% in size. To be noted: CellTiter-Glo ATP luminescence, 48 h; viability (% of DMSO control): at 45.8 µM (top of the series) unless noted. From the text:
PI: Beverly A. Mock Ph.D.
Laboratory of Cancer Biology and Genetics,
Center for Cancer Research, National Cancer Institute,
National Institute of Health, Bethesda, Maryland
Drug resistance and disease progression are common in multiple myeloma (MM) patients, underscoring the need for new therapeutic combinations. […] We hypothesized that effective combinations would reduce MYC expression and enhance p16 activity. […] These preclinical data identify potentially useful drug combinations for evaluation in drug-resistant MM and reveal potential mechanisms of combined drug sensitivity.
Described herein is the primary MIPE qHTS used to cherrypick compounds. Validated compounds were then further tested for potential synergistic activiy.
[1] Peat TJ, Gaikwad SM, Dubois W, Gyabaah-Kessie N, Zhang S, Gorjifard S, Phyo Z, Andres M, Hughitt VK, Simpson RM, Miller MA, Girvin AT, Taylor A, Williams D, D'Antonio N, Zhang Y, Rajagopalan A, Flietner E, Wilson K, Zhang X, Shinn P, Klumpp-Thomas C, McKnight C, Itkin Z, Chen L, Kazandijian D, Zhang J, Michalowski AM, Simmons JK, Keats J, Thomas CJ, Mock BA. Drug combinations identified by high-throughput screening promote cell cycle transition and upregulate Smad pathways in myeloma. Cancer Lett. 2023 Aug 1;568:216284. doi: 10.1016/j.canlet.2023.216284. Epub 2023 Jun 24. PMID: 37356470; PMCID: PMC10408729.
SEQUENCE No. (e.g., 1, 2, 3, etc.); […] (e.g., Cells, Incubation, Reagent, etc.); VALUE and DESCRIPTION.
1; Cells; 5 uL; white, solid bottom 1536-well Greiner assay plate.
2; Compounds; 23 nL; Kalypsis pin tool (Wako USA) equipped with a 1536-well pin head to transfer to the assay plates.
3; Incubation; 48 hours; 37C incubation.
4; Reagent;5uL; CellTiter Glo (Promega).
5; Detector; 425V; Luminescence; Viewlux PerkinElmer.
NOTES (numbers refer to Sequence numbers above)
1. The cell-based screening methods employed in this study were like those previously published. Briefly, the corresponding myeloma cell lines were screened in 1,536-well plates with 500 cells, 5-uL per well for inhibition of cell viability (assessed by measuring ATP levels with CellTiterGlo).
2. NCATS MIPE 4.0 library of approved and investigational drugs were added using the Kalypsis pin tool. Wells treated with DMSO only for 100% viability and media only for 0% viability were used as controls.
3. The assay plates were covered and incubated for 48 hours in a 37C, 5% CO2 incubator with controlled humidity.
4. After 48 hours, CellTilter-GloTM luminescent substrate mix (Promega) reagent was added to the assay plate and plates we incubated for 5 min at room temperature.
5. Signal was measured as median relative luminescence units on a ViewLux (PerkinElmer) multiplate reader.
[1] Heske CM, Davis MI, Baumgart JT, Wilson K, Gormally MV, Chen L, Zhang X, Ceribelli M, Duveau DY, Guha R, Ferrer M, Arnaldez FI, Ji J, Tran HL, Zhang Y, Mendoza A, Helman LJ, Thomas CJ. Matrix Screen Identifies Synergistic Combination of PARP Inhibitors and Nicotinamide Phosphoribosyltransferase (NAMPT) Inhibitors in Ewing Sarcoma. Clin Cancer Res. 2017 Dec 1;23(23):7301-7311. doi: 10.1158/1078-0432.CCR-17-1121. Epub 2017 Sep 12. PMID: 28899971; PMCID: PMC6636827.
With `Clc1cccc(-n2nnnc2NCc2ccccc2Oc2ccccn2)c1Cl`, the “viability (% of DMSO control)” value is 95.6%.

Take `CCN1CCN(Cc2ccc(-c3cc4c(N[C@H](C)c5ccccc5)ncnc4[nH]3)cc2)CC1`: the Potency is 662 nM (active). Take `Cc1cc(Nc2ncnc3ccc(-c4ccc(CNCCS(C)(=O)=O)o4)cc23)ccc1Oc1ccn2ncnc2c1`: the Potency is 6620 nM (active). `C=CC(=O)Nc1cc2c(Nc3ccc(F)c(Cl)c3)ncnc2cc1OCCCN1CCOCC1`: the Potency is 4690 nM (active). As for `NC(=O)c1cccc2cn(-c3ccc([C@@H]4CCCNC4)cc3)nc12`, the “viability (% of DMSO control)” value is 137%.

Regarding `C[C@]1(CO)CN(c2cc(C(=O)Nc3ccc4c(c3)-c3c(c(C(N)=O)nn3-c3ccc(F)cc3)CC4)c(Cl)cn2)C[C@@]1(C)CO`, the Potency was 11800 nM (active).

As for `COC(=O)[C@]12CCC(C)(C)C[C@@H]1[C@@H]1C(=O)C=C3[C@@]4(C)C=C(C#N)C(=O)C(C)(C)[C@@H]4CC[C@@]3(C)[C@]1(C)CC2`, the Potency was 372 nM (active). Take `COc1ccc(C(=O)CC2(O)C(=O)Nc3c(Cl)ccc(Cl)c32)cc1` (stereo not given): the Potency is 4180 nM (active). The same measure, in the same setting: the same measure for `CN1CC[C@@H](c2c(O)cc(O)c3c(=O)cc(-c4ccccc4Cl)oc23)[C@@H](O)C1`: 83.3 nM (active); for `O=C(O)c1ccc2c(c1)nc(Nc1cccc(Cl)c1)c1ccncc12`: 2640 nM (active); for `Cc1cnc(-c2cnc(NCCNc3ccc(C#N)cn3)nc2-c2ccc(Cl)cc2Cl)[nH]1`: 13200 nM (active).

As to `CC=C1NC(=O)[C@H]2CSSCCC=C[C@H](CC(=O)N[C@H](C(C)C)C(=O)N2)OC(=O)[C@H](C(C)C)NC1=O`, the Potency was 33.2 nM (active).

Turning to `Cc1cc(C(=O)N2CCN(c3cccc(Cl)c3)CC2)n(-c2ccccc2)n1`, the Potency is 833 nM (active). On to `CC1(C)OC2=C(C(=O)c3ccccc3C2=O)[C@H](NCc2ccccc2)[C@H]1O`, for which the Potency is 2350 nM (active). Still for that read-out and setting: next, `CNC(=O)c1cc(Oc2ccc(NC(=O)Nc3cc(C(C)(C)C)nn3-c3ccc4ncccc4c3)c(F)c2)ccn1`: 4180 nM (active); `OCCCNc1cc(-c2ccnc(Nc3cccc(Cl)c3)n2)ccn1`: 41.8 nM (active); `Nc1nccc(Oc2ccc(NC(=O)c3c[nH]cc(-c4ccc(F)cc4)c3=O)cc2F)c1Cl`: 29600 nM (active).

Take `CC1(C)CCC(c2ccc(Cl)cc2)=C(CN2CCN(c3ccc(C(=O)NS(=O)(=O)c4ccc(N[C@H](CCN5CCOCC5)CSc5ccccc5)c(S(=O)(=O)C(F)(F)F)c4)cc3)CC2)C1`: the Potency was 93.5 nM (active).

`CN(C)Cc1c(C(=O)NCCOc2ccc(C(=O)NO)cc2)oc2ccccc12`: the Potency is 418 nM (active). Take `Cc1cc(Nc2cc(N3CCN(C)CC3)nc(Sc3ccc(NC(=O)C4CC4)cc3)n2)n[nH]1`: the Potency was 1 nM (active). For the compound `CCN(CC)CCNC(=O)c1ccc2nc(-c3ccccc3)c(-c3ccc(CN4CCC(n5c(=O)[nH]c6ccccc65)CC4)cc3)nc2c1`, the Potency is 1320 nM (active).

For `COc1cc(C(C)C)c2c(c1)S(=O)(=O)N(COc1cc(=O)n3cccc(OCCN4CCCCC4)c3n1)C2=O`, the Potency was 26400 nM (active). Take `COc1ccc(-c2cc3c(C)nc(N)nc3n(C3CCC(OCCO)CC3)c2=O)cn1` (stereo not given): the Potency is 52.6 nM (active). As to `CC(O)C1C(=O)N2C(C(=O)O)=C(SC3CNC(C(=O)N(C)C)C3)C(C)C12` (stereo not given), the “viability (% of DMSO control)” value was 131%. Consider `CNC(=O)c1ccccc1Nc1nc(Nc2ccc(N3CCOCC3)cc2OC)ncc1Cl`, for which the Potency is 209 nM (active). Same read-out and setting: the same measure for `CN1CCN(c2ccc3nc(-c4c(N)c5c(F)cccc5[nH]c4=O)[nH]c3c2)CC1`: 5900 nM (active); for `C[C@@]12O[C@@H](C[C@]1(O)CO)n1c3ccccc3c3c4c(c5c6ccccc6n2c5c31)CNC4=O`: 118 nM (active); for `CNC(=O)c1ccc(N2C(=S)N(c3cnc(C#N)c(C(F)(F)F)c3)C(=O)C23CCC3)cc1F`: 3320 nM (active).

In the case of `CC1COC2(CCN(c3nc(=O)c4cc(C(F)(F)F)cc([N+](=O)[O-])c4s3)CC2)O1` (stereo not given), the “viability (% of DMSO control)” value was 156%.

As to `Cn1cncc1[C@@](N)(c1ccc(Cl)cc1)c1ccc2c(c1)c(-c1cccc(Cl)c1)cc(=O)n2C`, the Potency is 833 nM (active). For the compound `Nc1ccccc1NC(=O)c1ccc(CNC(=O)OCc2cccnc2)cc1`, the Potency is 1320 nM (active).

For `O=C(C=Cc1cccnc1)NCCCCC1CCN(C(=O)c2ccccc2)CC1`, the Potency was 1 nM (active). For `CC[C@H](CO)Nc1nc(NCc2ccccc2)c2ncn(C(C)C)c2n1`, the Potency is 23500 nM (active). In the case of `CC[C@H]1CN2CCc3cc(OC)c(OC)cc3[C@H]2C[C@@H]1C[C@@H]1NCCc2cc(OC)c(OC)cc21`, the Potency was 187 nM (active). Turning to `CCN(CC)CCCCNc1ncc2cc(-c3cc(OC)cc(OC)c3)c(NC(=O)NC(C)(C)C)nc2n1`, the Potency was 16600 nM (active).

For `Nc1ncnc2c1c(-c1cccc(OCc3ccccc3)c1)cn2C1CC(CN2CCCC2)C1` (stereo not given), the Potency is 66.2 nM (active). Same read-out and setting: next, `C=CC(=O)Nc1cc2c(Nc3ccc(F)c(Cl)c3)ncnc2cc1C#CC(C)(C)N1CCN(C)CC1`: 2350 nM (active). The same measure, in the same setting: next, `O=C(NC1CCNCC1)c1[nH]ncc1NC(=O)c1c(Cl)cccc1Cl`: 662 nM (active); `NC(=O)Nc1cc(-c2cccc(F)c2)sc1C(=O)N[C@H]1CCCNC1`: 105 nM (active). On the same count and under the same terms, next, `CCC1=C[C@@H]2CN(C1)Cc1c([nH]c3ccccc13)[C@@](C(=O)OC)(c1cc3c(cc1OC)N(C)[C@@H]1[C@@](O)(C(=O)OC)[C@H](OC(C)=O)[C@]4(CC)C=CCN5CC[C@]31[C@@H]54)C2`: 1 nM (active).
